ssDAF12 agonist: S. stercoralis DAF-12 nuclear receptor activators, primary screen, cell-based, luminescence, HEK293, GRIP1 co-expression, lit1-tk-luc; HEK293 ssDAF-12/GRIP1 lit1-tk-luc reporter; % of 3 µM dafachronic acid response; 370,000 compounds, 1% hits; activation, % at 6.8 µM; Nuclear hormone receptor DAF-12 (Strongyloides stercoralis);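 active means activation above the mean over all tested compounds plus 3 SD, cut at about 0.9% in these data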;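 further: 0% = DMSO-only wells and 100% = 3 µM delta7-dafachronic acid wells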
AHR act: AHR activators, primary screen, cell-based, luminescence, luciferase reporter, human. AHR-responsive luciferase reporter cells. activation, % at 5 µM. 320,000 compounds, 2.5% hits. AID 2796, 2010; in the data active means activation above about 47%;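 further: 0% = vehicle wells and 100% = reference agonist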
DAX1 inh-1: DAX1 (NR0B1) inhibitors, primary screen, cell-based, HEK293, Gal4-DAX1, luciferase luminescence | inhibition, % at 6.75 µM | HEK293 Gal4-DAX1 luciferase reporter | 340,000 compounds, 0.99% hits;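 active means inhibition above the mean over all tested compounds plus 3 SD, cut at about 4.2% in these data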;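 further: 0% = DAX1-transfected cells with DMSO and 100% = empty-vector control cells with DMSO; inhibition shows as a rise in luminescence from relieved DAX1 repression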
DAX1 inh-2: DAX1 (NR0B1) inhibitors on StAR promoter, primary screen, cell-based, luminescence, SF-1 (NR5A1), full-length DAX-1 | HEK293T StAR-luciferase reporter, SF-1/DAX-1 repression relief | AID 652010, 2013 | inhibition, % at 6.8 µM | 370,000 compounds, 1.1% hits;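 active means inhibition above the mean over all tested compounds plus 3 SD, cut at about 3.6% in these data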;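 further: 0% = DAX-1 cells with DMSO and 100% = cells lacking DAX-1 with DMSO; higher inhibition means more luminescence from relief of DAX-1 repression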
hgDAF12 agonist: H. glycines DAF-12 receptor agonists, primary screen, cell-based, luminescence, HEK293, GAL4 fusion, UAS-luciferase. Nuclear hormone receptor DAF-12 (Heterodera glycines), GAL4 fusion. HEK293 GAL4-hgDAF12 UAS-luciferase reporter, agonist luminescence; normalized to butyrate control. activation, % at 6.8 µM. 370,000 compounds, 1.8% hits. AID 687014, 2013;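 active means activation above a cutoff set at the mean of all screened compounds plus 3 SD, cut at about 10% in these data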;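 further: 0% = DMSO wells and 100% = sodium butyrate wells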
hcDAF-12 act: H. contortus DAF-12 nuclear receptor activators, primary screen, cell-based, luminescence, HEK293, lit1-tk-luc reporter; activation, % at 6.8 µM; HEK293 hcDAF-12 lit1-tk-luc reporter; 0% DMSO, 100% Δ7-dafachronic acid; 370,000 compounds, 1.4% hits;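 active means activation above the mean of all tested compounds plus 3 SD, cut at about 5.5% in these data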;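 further: 100% = response to 3 µM Δ7-dafachronic acid high control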
hgDAF12 ag: H. glycines DAF-12 receptor agonists, confirmation, cell-based, luminescence, HEK293, GAL4-LBD fusion; 3,300 compounds, 80% hits; AID 743050, 2013; HEK293 GAL4-hgDAF12 luciferase reporter, agonist mode; percent of butyrate response; shares compounds with hgDAF12 agonist; activation, % at 6.8 µM;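 active means mean activation over triplicate wells above the hit cutoff derived from the earlier primary screen, cut at about 11% in these data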;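 further: 0% = DMSO low control and 100% = 2 mM sodium butyrate high control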
LXRb DAF12 ctr: LXR agonists, Gal4 luciferase reporter, confirmation, counter-screen for hgDAF-12 agonist project, cell-based, luminescence, HEK293, H. glycines campaign. shares compounds with hgDAF12 agonist. activation, % at 6.8 µM. AID 743051, 2013. 24 h. 3,300 tested, under 10 active;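 active means mean activation of the triplicate above a set limit carried over from the primary screen, none filed active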
* = called active by the depositor; · = not tested or not shown. In the library only some 5.7% were active in any assay of this set; here they are far more common.

SMILES | ssDAF12 agonist | AHR act | DAX1 inh-1 | DAX1 inh-2 | hgDAF12 agonist | hcDAF-12 act | hgDAF12 ag | LXRb DAF12 ctr
C[C@@H]1NC(=O)c2cc([N+](=O)[O-])cc(I)c2NCCCC[C@@H](C(N)=O)NC(=O)[C@H](CC(N)=O)NC1=O | · | 1 | 3 | · | · | · | · | ·
Cc1cccc(NC(=O)c2cc3ccccc3o2)c1 | 1.1* | 8 | 3 | 4 | 20* | 6.4* | 19* | 1
OCCOCCNc1ncnc2c1cnn2-c1ccc(Cl)cc1 | 0 | 14 | 3 | 4.5* | 15* | 5 | 17* | 1
C/C(=N\NC(=O)c1cccs1)C(C)(C)C | -1 | 25 | 2 | 3 | 18* | 1 | 1 | 0
O=C(c1ccc2nc(Cc3ccccc3F)oc2c1)N1CCCC1 | 0 | 9 | 2 | 3 | 15* | 5 | 14* | 0
Cc1ccc2nc(Cl)c(/C=N/n3c(C)nnc3C)cc2c1 | -1 | 6 | 0 | 1 | 0 | 2 | · | ·
S=C(NCCc1cccc(Cl)c1)NC1CCCCC1 | 0 | · | 2 | 3 | 14* | 4 | 11* | 0
C/C(CC(=O)Nc1ccc(Cl)cc1C(F)(F)F)=N\NC(=O)c1cccs1 | 0 | 6 | 8.6* | 2 | 14* | 5 | 5 | 0
O=C(c1ccccc1)c1cnc(-c2ccccc2)s1 | 0 | 0 | 9.3* | 3 | 16* | 3 | 18* | 1
CCCC12CN3CCN(CC(C3)/C1=N\NC(=O)c1ccc(F)cc1)C2 | -1 | 14 | 0 | 1 | 13* | 0 | 2 | 0
O=c1nc(N/N=C/C=C/c2ccccc2)cn[nH]1 | 0 | 11 | -1 | 2 | 16* | 3 | 14* | 1
Cc1cc(C)n2nc(C)c(-c3ccc(Cl)cc3)c2n1 | -1 | 6 | 1 | 0 | 4 | -2 | · | ·
CC1CN(C(=O)CCNS(=O)(=O)c2ccc(Br)cc2)CC(C)O1 (stereo not given) | -1 | 1 | -1 | 1 | 2 | -2 | · | ·
Cc1ccc(C(=O)OCC(=O)NCc2cccs2)c(C)c1 | -1 | 1 | 1 | 1 | 14* | -2 | 6 | 0
Cc1ccc(C(O)c2ncc(-c3ccc(F)cc3)[nH]2)c(C)c1 (stereo not given) | -1 | · | · | -1 | -3 | -1 | · | ·
CSc1nncn1/N=C/c1ccc([N+](=O)[O-])cc1 | -2 | 0 | 1 | 0 | -3 | 1 | · | ·
COc1ncccc1-c1ccc2nncn2c1 | -1 | · | · | 2 | -2 | 0 | · | ·
CCCN(C(=O)CCl)C1=CCCCC1 | -1 | 1 | -1 | -2 | 6 | 1 | · | ·
COc1ccc(CCNC(=O)COC(=O)c2sc(C)nc2C)cc1 | -1 | 0 | 1 | 2 | 0 | -1 | · | ·
CCOC(=O)N/N=C/c1cn(CCCOc2ccc(C)cc2)c2ccccc12 | -1 | 32 | -2 | 0 | 17* | -3 | 5 | 0
Cc1ccc(Nc2ncnc3ccccc23)cc1 | -1 | 65* | 0 | 1 | 14* | 0 | 10 | 0
